SKN-1 block: suppressors of acrylamide-induced Pgst-4::GFP reporter in worms, primary screen, SKN-1 inhibitor project, whole organism, uHTS, GFP/RFP fluorescence ratio, strain VP596; 360,000 compounds, 0.49% hits; AID 624304, 2012; inhibition, % at 21.8 µM; C. elegans VP596 Pgst-4::GFP/RFP ratio, 24 h;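 active = interference check ratio from 0.5 to 1.5 plus GFP to RFP signal ratio inhibition reaching or exceeding a fixed threshold, cut at about 30% in these data, passing the limit was not always enough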
MEKK2 mut-MEK5: MEK5 binding signal on mutant MEKK2 PB1, primary screen, biochemical, multiplex bead flow cytometry, Alexa488-MEK5; Alexa488-MEK5 binding to MEKK2 mutant; percent response, % at 10 µM; 290,000 compounds, 0.35% hits; AID 1530, 2009; in the data active = percent response above about 24%, passing the limit was not always enough
MEKK2 WT-MEK5: modulators of MEK5 binding to wildtype MEKK2, primary screen, biochemical, multiplex bead flow cytometry, Alexa488-MEK5 | Mitogen-activated protein kinase kinase kinase 2 (Homo sapiens), Q9Y2U5 | Alexa488-MEK5 binding to MEKK2 WT; actives lie on both sides | binding response (% of control), % at 10 µM | 290,000 compounds, 1.1% hits; in the data active = binding response below about 67% or above about 130%
CendR NRP1 mod: modulators of CendR peptide binding to NRP-1, primary screen, biochemical, fluorescence polarization, uHTS; inhibition, % at 25 µM; AID 602438, 2012; Neuropilin-1 (Homo sapiens), O14786; 360,000 compounds, 0.85% hits; FAM-RPARPAR peptide binding to NRP-1;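 active = inhibition or corrected inhibition above about 18%, plus a signal ratio from 0.5 to 1.5, limit read from the data, passing the limit was not always enough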
MEKK3 PB1 HTS: modulators of MEKK3-MEK5 PB1 binding, primary screen, biochemical, wildtype MEKK3, multiplex bead flow cytometry, Alexa488-MEK5; Mitogen-activated protein kinase kinase kinase 3 (Homo sapiens), Q99759; bead-based flow cytometry, Alexa488-MEK5 binding to MEKK3; actives lie on both sides; 0 = blocked by unlabeled MEK5, 100 = vehicle; binding response (% of control), % at 10 µM; 290,000 compounds, 1.4% hits; AID 1529, 2009;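 active = binding response more than 3 SD above or below the average of its plate-row segment, actives on both sides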;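 also: Alexa488 bead fluorescence after subtracting the streptavidin-only scavenger bead signal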
Target sequence (Q99759 whole entry, looked up): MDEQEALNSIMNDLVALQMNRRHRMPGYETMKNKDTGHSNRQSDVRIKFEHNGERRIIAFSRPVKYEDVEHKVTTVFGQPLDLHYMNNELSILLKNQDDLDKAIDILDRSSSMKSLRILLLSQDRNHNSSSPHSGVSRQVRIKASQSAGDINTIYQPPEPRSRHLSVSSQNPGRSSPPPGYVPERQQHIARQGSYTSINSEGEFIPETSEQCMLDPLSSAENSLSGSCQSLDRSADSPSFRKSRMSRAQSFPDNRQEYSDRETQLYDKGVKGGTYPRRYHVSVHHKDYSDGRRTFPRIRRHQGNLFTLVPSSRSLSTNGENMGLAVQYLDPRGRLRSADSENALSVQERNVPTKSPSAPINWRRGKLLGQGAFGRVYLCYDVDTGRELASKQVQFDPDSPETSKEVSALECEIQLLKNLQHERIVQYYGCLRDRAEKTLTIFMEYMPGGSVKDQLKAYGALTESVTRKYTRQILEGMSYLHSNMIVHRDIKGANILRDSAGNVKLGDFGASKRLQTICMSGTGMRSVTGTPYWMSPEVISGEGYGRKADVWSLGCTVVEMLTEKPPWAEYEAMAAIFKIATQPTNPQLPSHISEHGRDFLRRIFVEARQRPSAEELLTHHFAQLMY
Numbers stand for hits. Hits are enriched below; roughly 3.2% of the tested compounds scored in any of these assays.

How did O=C(NCCN1CCC(n2c(=O)[nH]c3ccccc32)CC1)N1c2ccccc2Sc2ccccc21 do in these assays?
SKN-1 block: inactive; CendR NRP1 mod: inactive

How did CC(C)N(C(C)C)S(=O)(=O)c1ccc(N2CCc3ccccc3C2)nc1 do in these assays?
SKN-1 block: inactive; MEKK2 mut-MEK5: inactive; MEKK2 WT-MEK5: inactive; CendR NRP1 mod: 30; MEKK3 PB1 HTS: inactive

Results for CCC(C)C(NC(=O)C(Cc1ccc(O)cc1)NC(=O)OCc1ccccc1)C(=O)OC (stereo not drawn) ?
SKN-1 block: inactive; CendR NRP1 mod: inactive

Results for Cc1c(Cl)c(C(F)(F)F)nn1CC(=O)N1CCSCC1 ?
SKN-1 block: inactive; MEKK2 mut-MEK5: inactive; MEKK2 WT-MEK5: inactive; CendR NRP1 mod: 48; MEKK3 PB1 HTS: inactive

How did CC(=O)NS(=O)(=O)c1ccc(NC(=O)c2cc(-c3ccc(C)cc3)nc3ccccc23)cc1 do in these assays?
SKN-1 block: inactive; MEKK2 mut-MEK5: inactive; MEKK2 WT-MEK5: inactive; CendR NRP1 mod: inactive; MEKK3 PB1 HTS: inactive

How did Cc1nnc(-c2cccc(Br)c2)c2cn(-c3ccccc3)nc12 do in these assays?
SKN-1 block: inactive; MEKK2 mut-MEK5: inactive; MEKK2 WT-MEK5: inactive; CendR NRP1 mod: inactive; MEKK3 PB1 HTS: inactive

What do the screens show for `CCOC(=O)[C@]12CCCC=C1N(CCC1=CCCCC1)C(=O)[C@H](CC(=O)NCc1ccccc1)C2`?
SKN-1 block: inactive; CendR NRP1 mod: inactive

How did CN(CCc1ccccc1)C(=O)c1cccc(NC(=O)Cc2cccc(NC(=O)C3CCN(C(=O)c4ccccc4)CC3)c2)c1 do in these assays?
SKN-1 block: inactive; CendR NRP1 mod: inactive

How did Oc1ccc2ccccc2c1CN1CCCCC1 do in these assays?
SKN-1 block: inactive; CendR NRP1 mod: 25.6

What do the screens show for `COc1ccc(CN2CCN(Cc3ccco3)CC2)cc1OC`?
SKN-1 block: inactive; MEKK2 mut-MEK5: inactive; MEKK2 WT-MEK5: inactive; CendR NRP1 mod: inactive; MEKK3 PB1 HTS: inactive

Results for Nc1nnc(SCCOc2ccccc2)s1 ?
SKN-1 block: inactive; MEKK2 mut-MEK5: inactive; MEKK2 WT-MEK5: inactive; CendR NRP1 mod: inactive; MEKK3 PB1 HTS: inactive

How did Fc1ccc(Cc2nnc(-c3cccs3)o2)cc1 do in these assays?
SKN-1 block: inactive; MEKK2 mut-MEK5: inactive; MEKK2 WT-MEK5: inactive; CendR NRP1 mod: inactive; MEKK3 PB1 HTS: inactive

What do the screens show for `Fc1ccc(CSc2nnc(-c3cccs3)o2)cc1`?
SKN-1 block: 58; MEKK2 mut-MEK5: inactive; MEKK2 WT-MEK5: inactive; CendR NRP1 mod: inactive; MEKK3 PB1 HTS: inactive

How did CCN(C(=O)CSc1nccc(=O)[nH]1)c1cccc2ccccc12 do in these assays?
SKN-1 block: inactive; CendR NRP1 mod: inactive

What do the screens show for `Cc1nn(Cc2ccccc2)c(Cl)c1C(=O)OCc1nnc(-c2ccc(Cl)cc2)o1`?
SKN-1 block: inactive; MEKK2 mut-MEK5: inactive; MEKK2 WT-MEK5: inactive; CendR NRP1 mod: 38; MEKK3 PB1 HTS: inactive

Results for CCOC(=O)c1c(=O)n(O)c2ccc(OC)cc2[n+]1[O-] ?
SKN-1 block: inactive; MEKK2 mut-MEK5: inactive; MEKK2 WT-MEK5: inactive; CendR NRP1 mod: 25; MEKK3 PB1 HTS: inactive

How did CCOC(=O)C1=C(C)N(CCCC(=O)O)C(=O)NC1c1ccc(OC)cc1 (stereo not drawn) do in these assays?
SKN-1 block: inactive; MEKK2 mut-MEK5: inactive; MEKK2 WT-MEK5: inactive; CendR NRP1 mod: 26; MEKK3 PB1 HTS: inactive

What do the screens show for `CCOC(=O)C(NC(=O)c1cccc(Cl)c1)(OCc1ccc(F)cc1)C(F)(F)F` (stereo not drawn)?
SKN-1 block: inactive; MEKK2 mut-MEK5: inactive; MEKK2 WT-MEK5: inactive; CendR NRP1 mod: inactive; MEKK3 PB1 HTS: inactive

What do the screens show for `Cc1cc(C(F)(F)F)c(C#N)c(SCC(=O)Nc2nc3ccccc3s2)n1`?
SKN-1 block: inactive; MEKK2 mut-MEK5: inactive; MEKK2 WT-MEK5: 57; CendR NRP1 mod: inactive; MEKK3 PB1 HTS: inactive

What do the screens show for `COc1cccc(C(=O)O/N=C(\N)c2ccc([N+](=O)[O-])cc2)c1OC`?
SKN-1 block: inactive; MEKK2 mut-MEK5: inactive; MEKK2 WT-MEK5: inactive; CendR NRP1 mod: 25; MEKK3 PB1 HTS: inactive

What do the screens show for `COc1ccc(C(C(=O)NC2CCCC2)N(C(=O)c2snc(C(N)=O)c2N)c2cc(C)ccc2OC)cc1OC` (stereo not drawn)?
SKN-1 block: inactive; MEKK2 mut-MEK5: inactive; MEKK2 WT-MEK5: inactive; CendR NRP1 mod: inactive; MEKK3 PB1 HTS: inactive

Results for COc1ccc(C(CNC(=O)c2cccc(S(=O)(=O)Nc3ccc(F)cc3)c2)N(C)C)cc1 (stereo not drawn) ?
SKN-1 block: inactive; CendR NRP1 mod: inactive

How did COC(=O)CCCC1=CC2=CC(=O)C(C)(OC(=O)c3cccs3)C(=O)C2=CN1CCCOC(C)C (stereo not drawn) do in these assays?
SKN-1 block: inactive; MEKK2 mut-MEK5: inactive; MEKK2 WT-MEK5: inactive; CendR NRP1 mod: 28; MEKK3 PB1 HTS: inactive

Results for O=C(C[n+]1ccccc1)N/N=C/c1ccccc1Cl ?
SKN-1 block: inactive; CendR NRP1 mod: 26.4

What do the screens show for `C[C@H]1CN([C@@H](C)CO)C(=O)CCCn2nncc2CO[C@H]1CN(C)S(=O)(=O)c1ccc(Oc2ccccc2)nc1`?
SKN-1 block: inactive; CendR NRP1 mod: inactive

How did Oc1cc2c(cc1O)[C@H]1c3ccc(O)c(O)c3OC[C@@]1(O)C2 do in these assays?
SKN-1 block: 37; CendR NRP1 mod: inactive

How did Cc1nc2ccc(C(=O)NCCc3c[nH]c4ccccc34)cn2c1N(C)C(=O)CCc1ccccc1 do in these assays?
SKN-1 block: inactive; CendR NRP1 mod: inactive

What do the screens show for `CC1=[N+](C)N(c2ccccc2)C(=O)C1N=Cc1ccccc1Cl` (stereo not drawn)?
SKN-1 block: inactive; MEKK2 mut-MEK5: inactive; MEKK2 WT-MEK5: inactive; CendR NRP1 mod: 18; MEKK3 PB1 HTS: inactive

How did O=C(CN(C(=O)CCC(=O)Nc1ccccn1)c1ccc2c(c1)OCO2)NCc1ccco1 do in these assays?
SKN-1 block: inactive; MEKK2 mut-MEK5: inactive; MEKK2 WT-MEK5: inactive; CendR NRP1 mod: 22; MEKK3 PB1 HTS: inactive

Results for O=C(Nc1ccc(S(=O)(=O)Nc2ncccn2)cc1)c1cnc(Cl)c(Cl)c1 ?
SKN-1 block: inactive; MEKK2 mut-MEK5: inactive; MEKK2 WT-MEK5: inactive; CendR NRP1 mod: inactive; MEKK3 PB1 HTS: inactive

How did Cc1cccc(-n2c(C)c(C)c3c(N)ncnc32)c1 do in these assays?
SKN-1 block: inactive; MEKK2 mut-MEK5: inactive; MEKK2 WT-MEK5: inactive; CendR NRP1 mod: inactive; MEKK3 PB1 HTS: inactive

What do the screens show for `O=C(NCc1cccnc1)c1cc(C2CCCN(C(=O)c3cccs3)C2)on1` (stereo not drawn)?
SKN-1 block: inactive; CendR NRP1 mod: inactive

How did O=C(c1ccc(-c2cccc(Cl)c2)o1)N1CCN(c2ccc([N+](=O)[O-])cc2)CC1 do in these assays?
SKN-1 block: inactive; MEKK2 mut-MEK5: inactive; MEKK2 WT-MEK5: inactive; CendR NRP1 mod: 29; MEKK3 PB1 HTS: inactive
